# Screening results deposited in PubChem BioAssay by several laboratories.
# In the library only some 4.7% were active in any assay of this set; here they are far more common.
# PABP FP inh: PABP poly(A) RNA binding inhibitors, primary screen, biochemical, fluorescence polarization, uHTS; Polyadenylate-binding protein 1 (Homo sapiens), P11940; inhibition, % at 35 µM; 290,000 compounds, 1% hits; AID 2014, 2009;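 note: calls also rest on retests at 20 µM and on dose response follow-up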
# Target sequence (P11940 whole entry, looked up): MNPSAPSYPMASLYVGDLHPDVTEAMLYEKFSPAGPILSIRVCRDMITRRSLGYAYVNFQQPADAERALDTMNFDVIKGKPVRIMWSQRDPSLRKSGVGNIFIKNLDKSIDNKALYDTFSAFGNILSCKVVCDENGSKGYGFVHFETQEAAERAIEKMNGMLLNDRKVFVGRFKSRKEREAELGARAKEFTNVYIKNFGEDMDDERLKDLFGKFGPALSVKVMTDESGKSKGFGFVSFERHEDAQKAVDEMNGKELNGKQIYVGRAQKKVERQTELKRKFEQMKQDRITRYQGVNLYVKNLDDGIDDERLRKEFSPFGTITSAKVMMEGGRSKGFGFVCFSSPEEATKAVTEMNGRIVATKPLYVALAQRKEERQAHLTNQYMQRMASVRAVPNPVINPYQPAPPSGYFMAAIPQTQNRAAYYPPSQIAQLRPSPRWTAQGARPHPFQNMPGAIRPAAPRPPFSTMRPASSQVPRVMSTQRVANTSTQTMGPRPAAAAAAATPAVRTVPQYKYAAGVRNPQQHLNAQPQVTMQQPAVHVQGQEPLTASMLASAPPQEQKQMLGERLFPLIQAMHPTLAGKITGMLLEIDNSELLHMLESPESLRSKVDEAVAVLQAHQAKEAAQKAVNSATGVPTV
# PABP1 MLLE inh: inhibitors of PABP1 MLLE–PAM2 peptide binding, primary screen, biochemical, fluorescence polarization, FITC-PAM2, GST-MLLE. inhibition, % at 20 µM. 360,000 compounds, 0.36% hits. AID 588489, 2011; in the data active = inhibition above about 35%, passing the limit was not always enough
# Efflux pump mplx: inhibitors of Candida efflux pumps in yeast, primary screen, S. cerevisiae, Nile Red, multiplex | S. cerevisiae Candida pump triplex | inhibition, % at 10 µM | 330,000 compounds, 0.44% hits;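 active = plate passing quality check with inhibition over a set limit, or well fluorescence over plate mean plus 4 SD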;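 note: Nile Red retained in pooled yeast measured as flow cytometry median fluorescence; higher means more Nile Red kept so more efflux inhibition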
# SUMO HTRF inh: inhibitors of in vitro SUMOylation cascade, primary screen, biochemical, HTRF, uHTS. SUMO-conjugating enzyme UBC9 (Homo sapiens), P63279. HTRF SUMOylation assay, SAE1/SAE2 + UBC9. inhibition, % at 35 µM. 290,000 compounds, 0.36% hits; in the data active = inhibition above about 50%, passing the limit was not always enough; inconclusive = no clear call, values can overlap the other calls
# ALR H2O2 inh: inhibitors of human ALR sulfhydryl oxidase, primary screen, biochemical, H2O2 detection, HRP-luminol luminescence, single point; FAD-linked sulfhydryl oxidase ALR (Homo sapiens), P55789; purified ALR, DTT oxidation; inhibition, % (test concentration not listed); 290,000 compounds, 3.8% hits; AID 485317, 2010;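 active = mean replicate inhibition above about 79%, with every replicate also reaching it, limit read from the data; inconclusive = only one of the two criteria met; inactive = mean below limit and not every replicate reaching it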
# eIF4H FP inh: human eIF4H binding inhibitors, primary screen, translation initiation inhibitor project, biochemical, uHTS, fluorescence polarization; 290,000 compounds, 0.94% hits; Eukaryotic translation initiation factor 4H (Homo sapiens), Q15056; inhibition, % at 35 µM; eIF4H fluorescence polarization binding assay;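 note: calls also rest on retests at 20 µM and on dose response follow-up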
# Cmpd fluor yeast: flagged as fluorescent in efflux inhibitor counter-screen. shares compounds with Efflux pump mplx. S. cerevisiae AD/pABC3, compound fluorescence, flow cytometry. fluorescence ratio to DMSO, % at 10 µM. 1,700 compounds, 4% hits. AID 588517;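 active = fluorescence ratio to DMSO above its plate's cutoff, the plate mean ratio plus 5 SD, cut at about 210% in these data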;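 note: unstained yeast with no Nile Red so the signal is compound autofluorescence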
# Mdr1 pump inh: inhibitors of Candida albicans Mdr1 efflux, confirmation, flow cytometry, singleplex, Cherry Pick1 set | 1,700 compounds, 1% hits | shares compounds with Efflux pump mplx | inhibition, % at 10 µM | S. cerevisiae AD/CaMDR1, Nile Red efflux; in the data active = inhibition above about 26%;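 note: higher means more Nile Red retained so more efflux inhibition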
# Cdr2 pump inh: inhibitors of Candida albicans Cdr2 efflux pump, confirmation, S. cerevisiae AD/CaCDR2, flow cytometry, cherry pick 1, singleplex | shares compounds with Efflux pump mplx | Nile Red retention | Nile Red retention ratio vs DMSO, % at 10 µM | 1,700 compounds, 4% hits; in the data active = Nile Red retention ratio vs DMSO above about 190%;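 note: higher ratio means more blocking of Cdr2 efflux of the dye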
# CaCdr1 efflux inh: inhibitors of Candida albicans Cdr1 efflux pump, confirmation, S. cerevisiae AD/CaCDR1, flow cytometry, cherry pick 1, singleplex. shares compounds with Efflux pump mplx. 1,700 compounds, 1% hits. AID 588522, 2011. inhibition, % at 10 µM. Nile Red efflux;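 active = inhibition above the screen-wide mean plus twice its standard deviation, cut at about 32% in these data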
# Numbers stand for hits; - = inactive; ? = inconclusive; . = no result shown; + = active, no number. Unless noted, the rule behind the calls is not given here.
SMILES,PABP FP inh,PABP1 MLLE inh,Efflux pump mplx,SUMO HTRF inh,ALR H2O2 inh,eIF4H FP inh,Cmpd fluor yeast,Mdr1 pump inh,Cdr2 pump inh,CaCdr1 efflux inh
COc1ccc(/C=C/c2ccc3ccccc3[n+]2C)cc1OC,-,-,1.1,-,-,-,-,-,-,-
CN(C)c1ccc(/C=C(/C(=O)c2ccc(Cl)cc2Cl)n2cncn2)cc1,-,-,-,-,.,?,.,.,.,.
Cc1ccc(C)c(C(=O)CCC(=O)Nc2ccc(F)cc2)c1,-,-,-,-,-,-,.,.,.,.
CC(=O)C1CCC2C3CCC4=CC(=O)CCC4(C)C3(F)C(O)CC12C (stereo not given),.,-,.,.,.,.,.,.,.,.
COc1ccc(NS(=O)(=O)c2ccc(Br)cc2)cn1,-,-,-,-,-,-,.,.,.,.
O=C(/C=C/c1ccccc1)OCC(=O)c1c[nH]c2ccccc12,.,-,-,.,-,.,.,.,.,.
O=C(NC(=S)Nc1ccc(CN2CCOCC2)cc1)c1ccco1,-,-,-,-,-,-,.,.,.,.
Clc1ccc(CSc2ccc(-c3ccco3)nn2)cc1,-,-,-,-,-,-,.,.,.,.
COc1ccc(CN2CCC(=O)N([C@H](CO)Cc3ccccc3)CC2)cc1OC,-,-,-,-,.,-,.,.,.,.
COc1ccc(Cn2c(=O)c3[nH]cnc3n(-c3ccccc3C)c2=O)cc1,-,-,0.8,-,.,-,-,-,-,-
Clc1ccccc1Cn1nc(-c2ccccc2)nc1-c1ccccc1,-,-,-,-,-,-,.,.,.,.
O=C(CSc1ccccc1)N1CCN(c2ccccc2)CC1,-,-,-,-,-,-,.,.,.,.
Cc1ccc(-n2nc3c(=O)n(CC(=O)NCCc4ccccc4C)nc(C)c3c2C)cc1,-,-,4.2,-,-,-,-,-,-,-
CCC(=O)Nc1ccc2ccccc2c1,-,-,-,-,-,-,.,.,.,.
COc1ccc(-c2nc(CC(=O)Nc3cccc(S(=O)(=O)NC4=NCCC4)c3)cs2)cc1,.,-,-,.,.,.,.,.,.,.
Nc1ccc(C(=O)CC(=O)Nc2ccc(Cl)cc2)cc1,-,-,-,-,-,-,.,.,.,.
Cc1ccc(C(=O)OCC(=O)NCC2COc3ccccc3O2)cc1 (stereo not given),.,-,0.9,.,-,.,-,-,-,-
Cc1ccccc1NC(=O)c1ccc(Cl)c(NC(=O)c2ccncc2)c1,-,-,-,-,-,-,.,.,.,.
CCCOc1ccc(C(=O)Nc2ccc(NC(=O)c3cccs3)cc2)cc1,-,-,1.7,-,.,-,-,-,-,-
COc1cccc(NC(=O)C/C(C)=N/NC(=O)c2ccccc2Cl)c1,-,-,0.8,-,-,-,-,-,-,-
COc1ccc(OC)c(NC(=O)CSc2nc3ccccc3c(=O)n2CCNC(C)=O)c1,-,-,0.6,-,-,-,-,-,-,-
Cc1ccc(C(=O)Nc2ccc(SC(F)F)cc2)s1,-,-,-,-,-,-,.,.,.,.
Clc1ccc(Cn2nc(-c3ccccc3)nc2-c2ccccc2)cc1,-,-,20,-,-,-,-,-,-,-
O=C(NC1CCCCC1)c1cccc2c(-c3ccc(F)c(F)c3)coc12,.,-,.,.,.,.,.,.,.,.
CN(Cc1ccccc1)C(=O)c1ccc(NC(=O)Cc2ccc(NC(=O)C3CCN(S(=O)(=O)c4cccc([N+](=O)[O-])c4)CC3)cc2)cc1,.,-,.,.,.,.,.,.,.,.
SMILES,PABP FP inh,PABP1 MLLE inh,Efflux pump mplx,SUMO HTRF inh,ALR H2O2 inh,eIF4H FP inh,Cmpd fluor yeast,Mdr1 pump inh,Cdr2 pump inh,CaCdr1 efflux inh
Cc1ccc(S(=O)(=O)N2CCCCC2)cc1NC(=O)c1ccncc1,.,-,.,.,.,.,.,.,.,.
O=C1CSC(c2ccccn2)N1c1ccc(Br)cc1 (stereo not given),-,-,-,-,-,-,.,.,.,.
CCOC(=O)CNc1nc(Cl)nc(Nc2ccc(Cl)cc2)n1,-,-,-,-,-,-,.,.,.,.
COc1ccc2noc3c2c1C(=O)c1ccccc1-3,.,-,0.9,.,.,.,-,-,197,-
COc1cc(C(=O)N2CCN(c3cc(Cl)ccc3Cl)CC2)cc(OC)c1OC,-,-,0.6,-,-,-,-,-,-,-
Cc1cc(S(=O)(=O)NCC(c2ccc3c(c2)OCO3)N2CCOCC2)ccc1F (stereo not given),.,-,1.0,.,-,.,-,-,-,-
COc1ccc(C(=O)Nc2ccc(S(=O)(=O)Nc3onc(C)c3C)cc2)c(OC)c1,-,-,-,-,-,-,.,.,.,.
Cc1[nH]oc(=O)c1N=Nc1ccccc1,-,-,-,-,-,-,.,.,.,.
CN(CC1CCCN(CCc2ccccc2F)C1)C(=O)c1ccoc1 (stereo not given),-,-,-,-,-,-,.,.,.,.
COc1ccc(S(=O)(=O)N2CCCCC2)cc1NC(=O)c1ccc(OC)c(OC)c1,.,-,.,.,.,.,.,.,.,.
CCC(=O)N(Cc1ccc(C)cc1)Cc1cc2cc3c(cc2[nH]c1=O)OCO3,-,-,11,-,-,-,-,-,-,-
Fc1ccc(-c2nc3c4ccccc4ccn3c2Cc2cccc(Cl)c2)cc1,.,-,.,.,.,.,.,.,.,.
O=C1Cc2cc(S(=O)(=O)N3CCN(c4ccc(O)cc4)CC3)ccc2N1,.,-,.,.,.,.,.,.,.,.
S=c1[nH]cnc2scc(-c3ccc(Br)cc3)c12,-,-,-,-,-,-,.,.,.,.
C[n+]1ccccc1/C=C/c1ccc([N+](=O)[O-])cc1,-,-,1.4,-,-,-,-,-,-,-
